Source: PubChem BioAssay (NCI)
About 83,000 compounds went through this panel and 20% of them were active in at least one assay; those are over-represented in the sample as a whole.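 Results are percent growth after 48 hours of single-concentration exposure. 100 means growth as in untreated cells, lower positive values show inhibition; negative values down to -100 show cell death.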 A number with no mark means an inactive call. Calls of active or inactive are those of the source. How the source made its calls: active means growth percent below 10; inactive means the rest.

These compounds were tested on A498 renal (assay: NCI-60 one-dose screen, 48 h (100 = growth as untreated, 0 = no growth, -100 = all killed)). Details: 10 µM unless noted.

**Q.** How did the growth turn out when OCCn1cc(-c2nc3ccc4[nH]ncc4c3c3c2CCCC3)cn1 was run?
**A.** -3.55% (active)

**Q.** Which growth does the source give for O=C1Nc2cc(-c3ccc(NS(=O)(=O)c4ccc([N+](=O)[O-])cc4)cc3)ccc2/C1=C/c1ccc[nH]1 here?
**A.** -33.6% (active)

**Q.** O=C(Cn1c(-c2ccccc2)nc2ccccc21)N=Nc1c(O)[nH]c2ccc(Br)cc12 was tested. Which growth did it give?
**A.** -38.1% (active)

**Q.** Which growth does the source give for Cc1nc2sccn2c1-c1nnc(SCc2ccccc2)o1 here?
**A.** 87.8%

**Q.** With CCC1(OC(=O)c2ccccc2SSCCOC(=O)CCCCC2SCC3NC(=O)NC32)C(=O)OCc2c1cc1n(c2=O)Cc2cc3ccccc3nc2-1 (stereo unspecified) as the compound, how does the growth read?
**A.** 104%

**Q.** How did the growth turn out when C=CC(=O)Nc1ccc(C(=O)/C=C/c2ccc(N(C)C)cc2)c(O)c1 was run?
**A.** 42.8%

**Q.** With COc1ccc(C(=O)c2cc(C(C)=O)c3c(C)cc(C)cn23)cc1 as the compound, how does the growth read?
**A.** 86.1%

**Q.** How did the growth turn out when Cc1ccc(S(=O)(=O)N(CCn2ccnc2[N+](=O)[O-])CCn2ccnc2[N+](=O)[O-])cc1 was run?
**A.** 112%

**Q.** Cc1ccc(S(=O)(=O)Nc2ccc(-c3ccc4c(c3)NC(=O)/C4=C\c3ccc[nH]3)cc2)cc1 was tested. Which growth did it give?
**A.** 112%

**Q.** How did the growth turn out when COc1ccc2c(c1)C(=O)N(C)C2C1c2c(cc3c(c2OC)OCO3)CCN1C (stereo unspecified) was run?
**A.** 91.5%

**Q.** How did the growth turn out when Cc1ccc(C2CC(c3ccc(NC(=O)Nc4ccccc4)cc3)=NN2c2ccc(S(N)(=O)=O)cc2)cc1 (stereo unspecified) was run?
**A.** -93% (active)

**Q.** With COC(=O)c1cc(C(=O)C(Br)Br)n2c1ccc1c3ccccc3ccc12 as the compound, how does the growth read?
**A.** 121%

**Q.** COc1ccc2c(c1)N=c1c-2cc2c(O)[nH]c(=S)n2c1=O was tested. Which growth did it give?
**A.** 105%

**Q.** For O=Cc1cncc(-c2ccc3ncnc(N4CCc5cc(F)c(Cl)cc54)c3c2)c1, which growth is on record?
**A.** -30.4% (active)

**Q.** For CC1=C(C(=O)OC(C)C)C(c2ccc(O)cc2)NC(=O)N1 (stereo unspecified), which growth is on record?
**A.** 113%

**Q.** COC(=O)CSC1=C(C)C(=O)C(OC)=C(OC)C1=O was tested. Which growth did it give?
**A.** 90.4%

**Q.** How did the growth turn out when O=C1Nc2ccccc2/C1=C/C(=O)c1cc2ccccc2oc1=O was run?
**A.** 223%

**Q.** With COC(=O)c1ccc(-c2c(-c3ccccc3)c(F)c3oc(C(=O)OC)c(N)c3c2-c2ccccc2)cc1 as the compound, how does the growth read?
**A.** 99%

**Q.** For COc1cc(-c2ccc3ncnc(N4CCc5ccc(Cl)cc54)c3c2)cnc1Cl, which growth is on record?
**A.** -4.48% (active)

**Q.** For Oc1cncc(-c2ccc3ncnc(N4CCc5cc(F)c(Cl)cc54)c3c2)c1, which growth is on record?
**A.** -1.41% (active)

**Q.** Which growth does the source give for Nc1cc(-c2c[nH]c3ccc(F)cc23)nc2cc(-c3c[nH]c4ccccc34)nn12 here?
**A.** 21.8%

**Q.** C/C(=N\Nc1ccc(S(N)(=O)=O)cc1)c1cnn(-c2cc(=O)[nH]c3ccc(Br)cc23)c1C was tested. Which growth did it give?
**A.** 115%

**Q.** For O=C(Cn1c(-c2ccccc2)nc2ccccc21)N=Nc1c(O)[nH]c2ccc(Cl)cc12, which growth is on record?
**A.** -5.31% (active)

**Q.** With COC(=O)c1c(C(=O)OC)c2ccc3c4ccccc4ccc3n2c1C(=O)OC as the compound, how does the growth read?
**A.** 129%

**Q.** Which growth does the source give for COc1sc(/C=N/NC(=O)c2[nH]c3ccc(Br)cc3c2-c2ccccc2)cc1Br here?
**A.** 134%

**Q.** Which growth does the source give for O=C(NNC(=O)c1ccc(OCc2nc3ccc(Cl)cc3[nH]2)cc1)Nc1ccc(Cl)c(Cl)c1 here?
**A.** 182%

**Q.** For COc1ccc(NC(=O)CSc2nnc(-c3ccc(-c4nc5ccc(Cl)cc5[nH]4)cc3)o2)cc1, which growth is on record?
**A.** 60.2%

**Q.** For O=C1Nc2ccc(F)cc2/C1=C/C(=O)c1cc2ccccc2oc1=O, which growth is on record?
**A.** 128%

**Q.** With Cn1cc(-c2cc(N)n3nc(-c4c[nH]c5ccccc45)cc3n2)c2ccccc21 as the compound, how does the growth read?
**A.** -90.4% (active)

**Q.** COc1nc(N)ncc1-c1ccc2ncnc(N3CCc4cc(F)c(Cl)cc43)c2c1 was tested. Which growth did it give?
**A.** -15.6% (active)

**Q.** With CN1CCN(C(=O)Oc2cc3c(c4ccccc24)[C@H](CCl)CN3C(=O)c2cc3cc(OCCCN4CCC4)ccc3[nH]2)[C@@H]2CSSC[C@H]21 as the compound, how does the growth read?
**A.** -18.7% (active)

**Q.** For COc1ccc2[nH]cc(-c3cc4nc(-c5cn(C)c6ncccc56)cc(N)n4n3)c2c1, which growth is on record?
**A.** 116%

**Q.** With COc1ccc(N=Nc2c(N)nn3c(-c4ccc(OC)c(OC)c4)ccnc23)cc1 as the compound, how does the growth read?
**A.** 95.7%

**Q.** For Cc1ccc2nc(NC(=O)Nc3cccc(Cl)c3)sc2c1, which growth is on record?
**A.** 144%

**Q.** COc1ccc(Nc2ncnc3sc4c(c23)CCN(Cc2ccccc2)C4)cc1 was tested. Which growth did it give?
**A.** 91.9%

**Q.** How did the growth turn out when O=C1/C(=C/C=C/c2ccco2)SC(=S)N1CC(=S)C1C=CS(=O)(=O)C1 (stereo unspecified) was run?
**A.** 141%

**Q.** For CC1=C(C(=O)OCc2ccccc2)C(c2cccc3ccccc23)n2c(nc3ccccc32)N1 (stereo unspecified), which growth is on record?
**A.** 62.6%

**Q.** CN(C)c1nc(NCCNS(=O)(=O)c2ccc(C(=O)/C=C/c3ccccc3)cc2)nc(N2CCOCC2)n1 was tested. Which growth did it give?
**A.** 77.2%

These compounds were tested on CCRF-CEM leukemia in the same assay as above. Details: 10 µM unless noted.

**Q.** With OCCn1cc(-c2nc3ccc4[nH]ncc4c3c3c2CCCC3)cn1 as the compound, how does the growth read?
**A.** 48.4%

**Q.** O=C1Nc2cc(-c3ccc(NS(=O)(=O)c4ccc([N+](=O)[O-])cc4)cc3)ccc2/C1=C/c1ccc[nH]1 was tested. Which growth did it give?
**A.** 27.5%

**Q.** O=C(Cn1c(-c2ccccc2)nc2ccccc21)N=Nc1c(O)[nH]c2ccc(Br)cc12 was tested. Which growth did it give?
**A.** 32.5%

**Q.** Which growth does the source give for Cc1nc2sccn2c1-c1nnc(SCc2ccccc2)o1 here?
**A.** 91.3%

**Q.** CCC1(OC(=O)c2ccccc2SSCCOC(=O)CCCCC2SCC3NC(=O)NC32)C(=O)OCc2c1cc1n(c2=O)Cc2cc3ccccc3nc2-1 (stereo unspecified) was tested. Which growth did it give?
**A.** 9.01% (active)

**Q.** With C=CC(=O)Nc1ccc(C(=O)/C=C/c2ccc(N(C)C)cc2)c(O)c1 as the compound, how does the growth read?
**A.** 11.2%

**Q.** With COc1ccc(C(=O)c2cc(C(C)=O)c3c(C)cc(C)cn23)cc1 as the compound, how does the growth read?
**A.** 104%

**Q.** Cc1ccc(S(=O)(=O)N(CCn2ccnc2[N+](=O)[O-])CCn2ccnc2[N+](=O)[O-])cc1 was tested. Which growth did it give?
**A.** 100%

**Q.** With Cc1ccc(S(=O)(=O)Nc2ccc(-c3ccc4c(c3)NC(=O)/C4=C\c3ccc[nH]3)cc2)cc1 as the compound, how does the growth read?
**A.** 62.3%

**Q.** For COc1ccc2c(c1)C(=O)N(C)C2C1c2c(cc3c(c2OC)OCO3)CCN1C (stereo unspecified), which growth is on record?
**A.** 66.3%

**Q.** For Cc1ccc(C2CC(c3ccc(NC(=O)Nc4ccccc4)cc3)=NN2c2ccc(S(N)(=O)=O)cc2)cc1 (stereo unspecified), which growth is on record?
**A.** -17.7% (active)

**Q.** COC(=O)c1cc(C(=O)C(Br)Br)n2c1ccc1c3ccccc3ccc12 was tested. Which growth did it give?
**A.** 35.6%

**Q.** How did the growth turn out when COc1ccc2c(c1)N=c1c-2cc2c(O)[nH]c(=S)n2c1=O was run?
**A.** 11.1%

**Q.** Which growth does the source give for O=Cc1cncc(-c2ccc3ncnc(N4CCc5cc(F)c(Cl)cc54)c3c2)c1 here?
**A.** 16.6%

**Q.** Which growth does the source give for CC1=C(C(=O)OC(C)C)C(c2ccc(O)cc2)NC(=O)N1 (stereo unspecified) here?
**A.** 93.9%

**Q.** How did the growth turn out when COC(=O)CSC1=C(C)C(=O)C(OC)=C(OC)C1=O was run?
**A.** 25%

**Q.** Which growth does the source give for O=C1Nc2ccccc2/C1=C/C(=O)c1cc2ccccc2oc1=O here?
**A.** 54.7%

**Q.** COC(=O)c1ccc(-c2c(-c3ccccc3)c(F)c3oc(C(=O)OC)c(N)c3c2-c2ccccc2)cc1 was tested. Which growth did it give?
**A.** 95%

**Q.** COc1cc(-c2ccc3ncnc(N4CCc5ccc(Cl)cc54)c3c2)cnc1Cl was tested. Which growth did it give?
**A.** 12.2%

**Q.** How did the growth turn out when Oc1cncc(-c2ccc3ncnc(N4CCc5cc(F)c(Cl)cc54)c3c2)c1 was run?
**A.** 76.2%

**Q.** Which growth does the source give for Nc1cc(-c2c[nH]c3ccc(F)cc23)nc2cc(-c3c[nH]c4ccccc34)nn12 here?
**A.** -11.6% (active)

**Q.** For C/C(=N\Nc1ccc(S(N)(=O)=O)cc1)c1cnn(-c2cc(=O)[nH]c3ccc(Br)cc23)c1C, which growth is on record?
**A.** 8.23% (active)

**Q.** How did the growth turn out when O=C(Cn1c(-c2ccccc2)nc2ccccc21)N=Nc1c(O)[nH]c2ccc(Cl)cc12 was run?
**A.** 31.8%

**Q.** COC(=O)c1c(C(=O)OC)c2ccc3c4ccccc4ccc3n2c1C(=O)OC was tested. Which growth did it give?
**A.** 101%

**Q.** Which growth does the source give for COc1sc(/C=N/NC(=O)c2[nH]c3ccc(Br)cc3c2-c2ccccc2)cc1Br here?
**A.** 6.23% (active)

**Q.** For O=C(NNC(=O)c1ccc(OCc2nc3ccc(Cl)cc3[nH]2)cc1)Nc1ccc(Cl)c(Cl)c1, which growth is on record?
**A.** 88.5%

**Q.** With COc1ccc(NC(=O)CSc2nnc(-c3ccc(-c4nc5ccc(Cl)cc5[nH]4)cc3)o2)cc1 as the compound, how does the growth read?
**A.** 54.2%

**Q.** Which growth does the source give for O=C1Nc2ccc(F)cc2/C1=C/C(=O)c1cc2ccccc2oc1=O here?
**A.** 39.6%

**Q.** For Cn1cc(-c2cc(N)n3nc(-c4c[nH]c5ccccc45)cc3n2)c2ccccc21, which growth is on record?
**A.** -20.6% (active)

**Q.** Which growth does the source give for COc1nc(N)ncc1-c1ccc2ncnc(N3CCc4cc(F)c(Cl)cc43)c2c1 here?
**A.** 61.6%

**Q.** With CN1CCN(C(=O)Oc2cc3c(c4ccccc24)[C@H](CCl)CN3C(=O)c2cc3cc(OCCCN4CCC4)ccc3[nH]2)[C@@H]2CSSC[C@H]21 as the compound, how does the growth read?
**A.** -28% (active)

**Q.** COc1ccc2[nH]cc(-c3cc4nc(-c5cn(C)c6ncccc56)cc(N)n4n3)c2c1 was tested. Which growth did it give?
**A.** -34.3% (active)

**Q.** COc1ccc(N=Nc2c(N)nn3c(-c4ccc(OC)c(OC)c4)ccnc23)cc1 was tested. Which growth did it give?
**A.** 86.9%

**Q.** How did the growth turn out when Cc1ccc2nc(NC(=O)Nc3cccc(Cl)c3)sc2c1 was run?
**A.** 89.6%

**Q.** Which growth does the source give for COc1ccc(Nc2ncnc3sc4c(c23)CCN(Cc2ccccc2)C4)cc1 here?
**A.** 73.5%

**Q.** Which growth does the source give for O=C1/C(=C/C=C/c2ccco2)SC(=S)N1CC(=S)C1C=CS(=O)(=O)C1 (stereo unspecified) here?
**A.** 45.9%

**Q.** How did the growth turn out when CC1=C(C(=O)OCc2ccccc2)C(c2cccc3ccccc23)n2c(nc3ccccc32)N1 (stereo unspecified) was run?
**A.** 25.8%

**Q.** For CN(C)c1nc(NCCNS(=O)(=O)c2ccc(C(=O)/C=C/c3ccccc3)cc2)nc(N2CCOCC2)n1, which growth is on record?
**A.** 55.1%
